# Assay outcomes from PubChem BioAssay.
# This is a sample that favours compounds with a hit; in the whole collection about 3.9% have one here.
# Vc quorum ag: inducers of Vibrio cholerae quorum light production without autoinducers; V. cholerae BH1578 lux reporter, luminescence, 6 h; activation, % at 18.7 µM; hit rate 0.16% among 350,000; in the data active = activation mostly above about 9.7%, no sharp cut-off; inconclusive = no clear call, values can overlap the other calls; inactive = mostly below about 3.7%
# Autofluor counter: compound fluorescence in toxin protease inhibitor counterscreen. hit rate 3.1% among 360,000. compound autofluorescence counterscreen, microsphere flow cytometry; stronger effect = higher value. AID 624483. fluorescence intensity (test concentration not listed); in the data active = fluorescence intensity above about 16000; inconclusive = no clear call, values can overlap the other calls
# Anthrax LF inh2: anthrax lethal factor protease inhibition. P15917. multiplex microsphere protease cleavage assay, LF. inhibition, % at 10 µM. hit rate 0.12% among 360,000; note: plate controls were buffer without enzyme for full effect and enzyme alone for no effect
# Target sequence (P15917 whole entry, looked up): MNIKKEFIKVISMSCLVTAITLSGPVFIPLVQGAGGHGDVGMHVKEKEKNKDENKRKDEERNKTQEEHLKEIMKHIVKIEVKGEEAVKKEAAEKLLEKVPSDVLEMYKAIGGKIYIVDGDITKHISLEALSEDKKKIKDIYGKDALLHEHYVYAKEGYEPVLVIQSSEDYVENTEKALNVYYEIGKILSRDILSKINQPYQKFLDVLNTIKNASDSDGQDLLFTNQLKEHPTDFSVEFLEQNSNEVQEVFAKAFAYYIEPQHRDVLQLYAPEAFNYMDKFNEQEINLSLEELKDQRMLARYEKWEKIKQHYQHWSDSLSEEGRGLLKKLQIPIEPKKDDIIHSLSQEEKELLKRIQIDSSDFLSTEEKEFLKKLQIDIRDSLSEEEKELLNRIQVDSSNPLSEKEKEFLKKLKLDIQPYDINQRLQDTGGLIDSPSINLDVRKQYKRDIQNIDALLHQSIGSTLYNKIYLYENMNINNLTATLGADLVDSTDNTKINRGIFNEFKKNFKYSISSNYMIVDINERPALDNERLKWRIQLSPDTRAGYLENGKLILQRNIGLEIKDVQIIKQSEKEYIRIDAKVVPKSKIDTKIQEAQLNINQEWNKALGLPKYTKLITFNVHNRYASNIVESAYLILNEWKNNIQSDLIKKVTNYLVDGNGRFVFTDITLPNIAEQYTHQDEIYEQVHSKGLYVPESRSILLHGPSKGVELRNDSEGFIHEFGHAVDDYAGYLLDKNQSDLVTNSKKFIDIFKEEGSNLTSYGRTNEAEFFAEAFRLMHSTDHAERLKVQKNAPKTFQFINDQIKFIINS
# BoNT F protease: blocks Botulinum neurotoxin F light chain protease; Multiplex microsphere protease cleavage assay, flow cytometry; inhibition, % at 10 µM; hit rate 0.22% among 360,000; AID 588497; in the data active = inhibition above about 35%, passing the limit was not always enough; inconclusive = no clear call, values can overlap the other calls; note: plate controls were buffer without enzyme for full effect and enzyme alone for no effect
# MazF activator: increases E. coli MazEF RNase cleavage of RNA. hit rate 0.32% among 350,000. P0AE70. FAM/BHQ RNA-DNA oligo cleavage fluorescence, 5 h. AID 504720. activation, % at 20 µM; in the data active = activation above about 50%
# BoNT-A LC inh2: BoNT A light chain protease inhibition | multiplex microsphere protease substrate cleavage, flow cytometry | inhibition, % at 10 µM | hit rate 0.17% among 360,000; note: plate controls were buffer without enzyme for full effect and enzyme alone for no effect
# Active calls of the source: *; i = inactive; u = inconclusive; x = no result shown. Cut-off read from the data, not from the text of the source, unless noted: active = inhibition above about 30%; inconclusive = no clear call, values can overlap the other calls; inactive = below that.
SMILES,Vc quorum ag,Autofluor counter,Anthrax LF inh2,BoNT F protease,MazF activator,BoNT-A LC inh2
COC(=O)c1ccc(C2C(C(=O)OCC(C)C)=C(C)N=C3SCCC(=O)N32)cc1 (stereo not given),i,22462*,-3,-1,-3,0
COC(=O)[C@@H](NC(=O)NCc1cccs1)C(C)C,i,18068*,-5,-1,-10,3
COc1ccc(N2c3ccccc3CN(Cc3ccccc3)[C@@H](C)[C@H]2Cc2cccnc2)cc1,0,3629,-7,-3,5,-1
O=C1NC(=O)[C@]2(Cc3ccccc3N3CCN(c4ccccc4)CC32)C(=O)N1c1ccccc1 (stereo not given in full),i,24028*,-3,-5,7,-2
Cc1cc(C)c2c(C)nn(C3CCCCC3)c2n1,0,16323*,-4,0,14,u
CCOC(=O)C1=C(N)Oc2cc(C)oc(=O)c2C12C(=O)N1c3c(cccc32)C(C)=CC1(C)C (stereo not given),3,21518*,-8,2,1,3
CN(C(=O)COc1ccccc1C(=O)NCCOc1ccccc1)c1ccccc1,4,2635,-1,-7,-3,-1
CC(=O)N1c2ccc(S(=O)(=O)N3CCC(C(=O)N4CC(C)CC(C)C4)CC3)cc2CC1C (stereo not given),0,4694,-1,0,-2,-1
COc1cc2c(cc1OC)CN(C(=O)C1(c3ccccc3)CC1)CC2,i,19639*,0,3,-4,u
O=C(Nc1c(F)cc(F)cc1Br)C1CCCO1 (stereo not given),0,25313*,-2,-8,-1,-5
COc1ccc(NC(=O)c2cccnc2Nc2ccccc2)cc1,-1,23086*,0,-11,12,-8
CCn1cc(C(=O)NCc2ccco2)c(=O)c2cc(S(=O)(=O)N3CC(C)CC(C)C3)ccc21 (stereo not given),i,19725*,1,0,0,0
COc1cc(C(F)(F)F)c(C(=O)NCc2cccc(Cl)c2)cn1,i,3916,1,u,8,2
O=C(CC(C(=O)N1CCc2ccccc21)n1ccnc1)NCC1CCCO1 (stereo not given),i,22602*,0,2,7,4
CC1CCN(S(=O)(=O)c2cc(C(=O)N3CCN(c4ncccn4)CC3)ccc2Br)CC1,i,6813,-2,5,2,0
Cc1ccc(OCC(=O)NNc2c3ccccc3nc3ccccc23)cc1,0,2128,-3,-6,1,0
NS(=O)(=O)c1ccc(CNC(=O)COc2ccc3c4c(c(=O)oc3c2)CCCC4)cc1,i,5346,-2,-3,165*,-2
CCOc1ccc(-c2nnc3sc(COc4ccccc4)nn23)cc1,0,11014,-3,-7,1,-2
COC(=O)c1cc(OC)c(OC)cc1NC(=S)N1CCN(c2ccccc2)CC1,2,9923,-6,-6,-4,0
O=C(OC1CC2CC1[C@H]1CCCCN1C2=O)N1CCN(C(=O)c2ccccc2)CC1 (stereo not given in full),x,5735,-7,8,x,0
Cc1cc(N2CCCCC2)nc2ccccc12,0,4402,-3,-5,0,-1
COCCN(CC(=O)Nc1cccc(C)c1C)C(=O)CN1C(=O)NC2(CCCCC2)C1=O,i,4172,-7,-16,8,-1
CC(=O)Nc1cccc(-c2csc(C(O)c3cccc(Cl)c3)n2)c1 (stereo not given),i,3064,5,-5,x,0
CC(=O)c1cnc(N2CCCCC2)nc1C,i,21581*,0,4,-1,2
CSc1ccccc1C(=O)NC1CCCCCC1,0,20204*,1,1,-3,1
SMILES,Vc quorum ag,Autofluor counter,Anthrax LF inh2,BoNT F protease,MazF activator,BoNT-A LC inh2
COC(=O)/C=c1/s/c(=C(\C#N)C(=O)NCc2ccco2)n(-c2ccc(C)cc2)c1=O,-1,4801,-1,u,65*,2
N#Cc1ccc(-c2csc(NNC(=O)c3ccccc3)n2)cc1,4,2845,4,-6,4,0
O=C(c1cccn2c(=O)c3ccccc3nc12)N1CCN(Cc2ccc3c(c2)OCO3)CC1,i,20636*,1,0,1,0
O=C1[C@@H]2Cc3ccccc3CN2C(=O)N1c1cccc(F)c1,0,8983,1,-5,-10,0
COc1ccc(/C=N/NC(=O)CSc2ccccc2)cc1OC,-1,2073,1,0,1,0
O=C(c1ccccc1)c1nc2ccccc2n(CCCn2c(=O)c(C(=O)c3ccccc3)nc3ccccc32)c1=O,i,16402*,6,0,-1,1
Cn1ncc([N+](=O)[O-])c1C(=O)n1nnc2ccccc21,0,3853,3,1,3,0
COc1cc(-c2cn[nH]c2N)cc(OC)c1OC,5,21444*,1,-5,1,u
COC(=O)c1c(-c2ccccc2)csc1N,-4,u,-2,19,-12,1
COc1ccc(CC(=O)Oc2ccc(C(C)(C)C)cc2)cc1S(=O)(=O)N1CCOCC1,-1,u,-4,5,12,u
COc1ccc(-c2cc(=O)oc3cc(OCc4nn[nH]n4)ccc23)cc1,-6,16695*,-3,-2,-2,0
COc1ccc(Br)c(C(=O)OCc2cc(=O)oc3cc(C)ccc23)c1,0,4243,-1,-2,86*,0
Cn1c(=O)[nH]c2cc3ccccc3cc21,i,19393*,0,3,-3,u
CCOc1ccc(C(=O)NC(C)(C)CC)cc1,0,3792,7,-6,-9,-1
COc1ccccc1NC(=O)N(C)C[C@@H]1OCc2cn(nn2)CCCC(=O)N([C@H](C)CO)C[C@H]1C,i,3288,-2,-2,2,0
COc1ccc(OC)c(NC(=O)CSc2nc(=O)n(CCN3CCOCC3)c3c2CCCC3)c1,-1,6133,-8,-10,2,-3
Cc1cccc2cc(C(c3nnnn3CC3CCCO3)N3CCOCC3)c(=O)[nH]c12 (stereo not given),i,18150*,-7,8,-2,u
CCCOc1cccc(OCCSc2nc(C)cc(=O)[nH]2)c1,i,11191,-2,5,1,0
N[C@@H](Cc1c[nH]c2ccccc12)c1nnc(SCc2ccccc2)o1,-2,4809,-3,-14,6,0
Cc1ccc(-c2n[nH]c(=S)n2Cc2ccccc2)cc1,i,22893*,-1,3,1,u
COc1cccc(NC(=O)CSc2nc3ccccc3c(=O)n2CCCC(=O)N2CCCC2)c1,0,23337*,-3,1,5,u
COc1ccc(CNCC(O)(c2ccc(Cl)cc2)c2ccc(Cl)cc2)cc1OC,-1,18261*,-5,-22,9,-6
